# Columns and labels:
# Experiment in all cases: DAPPL (digital affinity profiling via proximity ligation, sequencing); 10 mM Tris-HCl pH 7.5, 50 mM NaCl, 1 mM DTT, 4% glycerol, room temperature, 30 min; GST-TFs on glutathione beads, 16-mer random dsDNA library, 0.1% formaldehyde crosslink after washing; high values mean tight binding
# Conditions in all cases: protein: recombinant; tags: N-terminal GST; dsDNA, one strand shown
# FLI1 = biological target: T1, FLI1 (Homo sapiens, UniProt Q01543 1-452)
# T1 sequence: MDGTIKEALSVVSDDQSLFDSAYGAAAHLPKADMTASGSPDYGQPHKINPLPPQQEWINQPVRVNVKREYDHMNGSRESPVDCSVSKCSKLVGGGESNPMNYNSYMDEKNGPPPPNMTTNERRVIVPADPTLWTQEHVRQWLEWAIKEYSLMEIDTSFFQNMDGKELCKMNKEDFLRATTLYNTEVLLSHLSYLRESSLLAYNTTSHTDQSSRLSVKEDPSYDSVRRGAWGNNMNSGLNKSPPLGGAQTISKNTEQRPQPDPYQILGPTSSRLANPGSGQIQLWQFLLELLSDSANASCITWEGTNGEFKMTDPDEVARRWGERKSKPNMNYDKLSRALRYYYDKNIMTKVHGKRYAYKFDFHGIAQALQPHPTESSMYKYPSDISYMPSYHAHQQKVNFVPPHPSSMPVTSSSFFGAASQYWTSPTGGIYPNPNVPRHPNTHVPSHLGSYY
# Method in brief: (§1)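 Human transcription factors fused to GST were expressed in yeast, captured on glutathione beads, given DNA barcodes and pooled with a GST-only negative control. Pools were incubated with 200 nmole of a 16-mer random double-stranded DNA library in Tris/NaCl/DTT/glycerol buffer at room temperature for 30 min. They were then washed, crosslinked with 0.1% formaldehyde, proximity-ligated (BsaI/T4 ligase, 1 h, 37 °C), PCR-amplified and sequenced on an Illumina NextSeq500. Binding signal is each 6-mer's read frequency for a factor divided by its frequency for the GST control.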
# ELK1 = biological target: T2, ELK1 (Homo sapiens, UniProt P19419 1-428)
# T2 sequence: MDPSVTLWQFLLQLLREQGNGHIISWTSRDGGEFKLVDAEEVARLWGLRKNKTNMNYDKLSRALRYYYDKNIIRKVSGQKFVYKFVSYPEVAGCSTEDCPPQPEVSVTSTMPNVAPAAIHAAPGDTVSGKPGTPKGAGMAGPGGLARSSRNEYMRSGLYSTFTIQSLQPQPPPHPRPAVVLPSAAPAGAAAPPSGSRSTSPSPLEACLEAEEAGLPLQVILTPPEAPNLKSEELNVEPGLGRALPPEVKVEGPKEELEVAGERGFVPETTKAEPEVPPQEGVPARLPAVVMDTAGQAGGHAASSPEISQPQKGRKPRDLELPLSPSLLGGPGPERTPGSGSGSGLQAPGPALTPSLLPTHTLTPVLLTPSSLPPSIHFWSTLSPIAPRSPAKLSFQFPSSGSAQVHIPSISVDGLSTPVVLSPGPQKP
# Method in brief: as §1
# GABPA = biological target: T3, GABPA (Homo sapiens, UniProt Q06546 1-454)
# T3 sequence: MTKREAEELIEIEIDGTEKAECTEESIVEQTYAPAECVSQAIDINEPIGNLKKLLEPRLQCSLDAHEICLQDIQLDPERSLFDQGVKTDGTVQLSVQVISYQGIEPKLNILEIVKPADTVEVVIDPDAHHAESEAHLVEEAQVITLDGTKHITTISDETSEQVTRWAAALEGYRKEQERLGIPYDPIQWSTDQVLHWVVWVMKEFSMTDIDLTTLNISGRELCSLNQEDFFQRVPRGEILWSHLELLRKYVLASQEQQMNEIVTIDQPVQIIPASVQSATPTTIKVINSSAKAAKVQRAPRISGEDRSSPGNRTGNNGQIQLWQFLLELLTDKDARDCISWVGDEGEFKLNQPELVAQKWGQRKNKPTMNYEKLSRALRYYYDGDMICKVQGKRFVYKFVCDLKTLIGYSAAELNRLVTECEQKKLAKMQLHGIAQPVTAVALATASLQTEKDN
# Method in brief: as §1
# ERG = biological target: T4, ERG (Homo sapiens, UniProt P11308 1-479)
# T4 sequence: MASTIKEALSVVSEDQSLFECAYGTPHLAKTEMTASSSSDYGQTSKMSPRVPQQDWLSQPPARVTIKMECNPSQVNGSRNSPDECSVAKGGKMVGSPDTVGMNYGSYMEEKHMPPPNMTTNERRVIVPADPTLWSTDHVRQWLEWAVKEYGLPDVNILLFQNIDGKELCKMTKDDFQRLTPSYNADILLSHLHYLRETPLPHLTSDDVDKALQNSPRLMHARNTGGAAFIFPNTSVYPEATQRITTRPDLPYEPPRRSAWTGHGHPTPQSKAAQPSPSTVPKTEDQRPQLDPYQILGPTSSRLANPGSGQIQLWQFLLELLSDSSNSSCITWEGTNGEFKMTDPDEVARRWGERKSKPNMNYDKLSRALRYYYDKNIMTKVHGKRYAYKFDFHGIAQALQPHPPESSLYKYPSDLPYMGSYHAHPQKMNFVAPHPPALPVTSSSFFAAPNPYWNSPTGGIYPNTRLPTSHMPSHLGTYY
# Method in brief: as §1
# ELF1 = ELF1 (Homo sapiens, UniProt P32519 1-619)
# Chain of ELF1 (P32519 whole entry): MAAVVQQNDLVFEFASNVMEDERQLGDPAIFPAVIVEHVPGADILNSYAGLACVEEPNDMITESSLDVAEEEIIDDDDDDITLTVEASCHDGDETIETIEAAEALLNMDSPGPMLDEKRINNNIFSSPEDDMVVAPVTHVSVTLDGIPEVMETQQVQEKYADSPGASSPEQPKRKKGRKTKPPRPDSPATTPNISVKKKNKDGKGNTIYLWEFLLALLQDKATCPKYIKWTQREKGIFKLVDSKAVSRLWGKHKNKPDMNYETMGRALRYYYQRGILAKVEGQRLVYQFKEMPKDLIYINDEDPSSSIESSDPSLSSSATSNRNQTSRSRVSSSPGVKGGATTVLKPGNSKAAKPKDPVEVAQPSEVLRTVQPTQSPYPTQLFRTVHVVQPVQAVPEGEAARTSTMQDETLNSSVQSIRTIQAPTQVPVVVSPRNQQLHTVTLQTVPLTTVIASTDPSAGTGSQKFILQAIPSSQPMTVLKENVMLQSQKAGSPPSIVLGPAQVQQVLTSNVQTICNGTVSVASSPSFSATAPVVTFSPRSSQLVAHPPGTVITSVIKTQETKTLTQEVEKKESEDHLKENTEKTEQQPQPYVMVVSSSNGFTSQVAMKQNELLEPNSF
# Method in brief: as §1
# EHF = biological target: T5, EHF (Homo sapiens, UniProt Q9NZC4 1-300)
# T5 sequence: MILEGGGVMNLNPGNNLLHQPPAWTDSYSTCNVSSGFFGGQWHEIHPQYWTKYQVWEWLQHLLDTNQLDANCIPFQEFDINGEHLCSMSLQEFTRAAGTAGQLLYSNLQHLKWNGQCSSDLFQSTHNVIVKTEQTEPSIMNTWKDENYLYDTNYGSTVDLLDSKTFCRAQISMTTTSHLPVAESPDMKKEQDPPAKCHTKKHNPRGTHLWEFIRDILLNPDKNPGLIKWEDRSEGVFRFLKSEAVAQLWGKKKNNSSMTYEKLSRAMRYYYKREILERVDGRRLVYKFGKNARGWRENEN
# Method in brief: as §1
# SPI1 = SPI1 (Homo sapiens, UniProt P17947 1-270)
# Method in brief: as §1
# SPIB = SPIB (Homo sapiens, UniProt Q01892 1-262)
# Chain of SPIB (Q01892 whole entry): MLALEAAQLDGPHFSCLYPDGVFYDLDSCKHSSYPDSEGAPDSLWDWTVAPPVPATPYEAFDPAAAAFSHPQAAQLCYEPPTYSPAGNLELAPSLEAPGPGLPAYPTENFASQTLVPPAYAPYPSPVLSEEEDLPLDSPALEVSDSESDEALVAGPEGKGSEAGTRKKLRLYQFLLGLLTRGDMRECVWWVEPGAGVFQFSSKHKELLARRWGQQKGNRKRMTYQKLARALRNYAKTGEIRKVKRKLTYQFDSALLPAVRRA
# Method in brief: as §1
# ELK3 = biological target: T6, ELK3 (Homo sapiens, UniProt P41970 1-407)
# T6 sequence: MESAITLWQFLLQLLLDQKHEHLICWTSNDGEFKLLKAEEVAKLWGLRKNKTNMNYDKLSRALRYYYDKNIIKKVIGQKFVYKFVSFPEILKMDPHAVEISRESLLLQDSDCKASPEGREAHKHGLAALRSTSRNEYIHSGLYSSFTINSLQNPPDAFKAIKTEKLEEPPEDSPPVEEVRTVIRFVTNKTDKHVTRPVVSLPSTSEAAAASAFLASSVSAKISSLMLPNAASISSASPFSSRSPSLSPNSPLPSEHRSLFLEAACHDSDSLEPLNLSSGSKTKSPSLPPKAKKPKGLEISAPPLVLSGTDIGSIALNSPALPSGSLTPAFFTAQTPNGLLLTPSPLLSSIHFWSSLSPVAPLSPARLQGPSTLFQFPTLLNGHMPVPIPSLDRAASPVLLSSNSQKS
# Method in brief: as §1
Sequence,binding signal (FLI1),binding signal (ELK1),binding signal (GABPA),binding signal (ERG),binding signal (ELF1),binding signal (EHF),binding signal (SPI1),binding signal (SPIB),binding signal (ELK3)
CCATCC,"1.24 fold enrichment (6-mer frequency, TF over GST control)","1.28 fold enrichment (6-mer frequency, TF over GST control)","1.23 fold enrichment (6-mer frequency, TF over GST control)","1.32 fold enrichment (6-mer frequency, TF over GST control)","1.27 fold enrichment (6-mer frequency, TF over GST control)","1.27 fold enrichment (6-mer frequency, TF over GST control)","1.31 fold enrichment (6-mer frequency, TF over GST control)","1.3 fold enrichment (6-mer frequency, TF over GST control)","1.41 fold enrichment (6-mer frequency, TF over GST control)"
TCTACG,"1.37 fold enrichment (6-mer frequency, TF over GST control)","1.4 fold enrichment (6-mer frequency, TF over GST control)","1.3 fold enrichment (6-mer frequency, TF over GST control)","1.32 fold enrichment (6-mer frequency, TF over GST control)","1.38 fold enrichment (6-mer frequency, TF over GST control)","1.32 fold enrichment (6-mer frequency, TF over GST control)","1.49 fold enrichment (6-mer frequency, TF over GST control)","1.44 fold enrichment (6-mer frequency, TF over GST control)","1.28 fold enrichment (6-mer frequency, TF over GST control)"
GAAACT,"1.22 fold enrichment (6-mer frequency, TF over GST control)","1.21 fold enrichment (6-mer frequency, TF over GST control)","1.14 fold enrichment (6-mer frequency, TF over GST control)","1.11 fold enrichment (6-mer frequency, TF over GST control)","1.18 fold enrichment (6-mer frequency, TF over GST control)","1.19 fold enrichment (6-mer frequency, TF over GST control)","1.2 fold enrichment (6-mer frequency, TF over GST control)","1.14 fold enrichment (6-mer frequency, TF over GST control)","1.22 fold enrichment (6-mer frequency, TF over GST control)"
AACTTG,"1.26 fold enrichment (6-mer frequency, TF over GST control)","1.2 fold enrichment (6-mer frequency, TF over GST control)","1.18 fold enrichment (6-mer frequency, TF over GST control)","1.11 fold enrichment (6-mer frequency, TF over GST control)","1.21 fold enrichment (6-mer frequency, TF over GST control)","1.14 fold enrichment (6-mer frequency, TF over GST control)","1.15 fold enrichment (6-mer frequency, TF over GST control)","1.19 fold enrichment (6-mer frequency, TF over GST control)","1.08 fold enrichment (6-mer frequency, TF over GST control)"
TGTATC,"1.65 fold enrichment (6-mer frequency, TF over GST control)","1.39 fold enrichment (6-mer frequency, TF over GST control)","1.45 fold enrichment (6-mer frequency, TF over GST control)","1.39 fold enrichment (6-mer frequency, TF over GST control)","1.38 fold enrichment (6-mer frequency, TF over GST control)","1.36 fold enrichment (6-mer frequency, TF over GST control)","1.37 fold enrichment (6-mer frequency, TF over GST control)","1.45 fold enrichment (6-mer frequency, TF over GST control)","1.44 fold enrichment (6-mer frequency, TF over GST control)"
GTCCTT,"1.16 fold enrichment (6-mer frequency, TF over GST control)","1.2 fold enrichment (6-mer frequency, TF over GST control)","1.28 fold enrichment (6-mer frequency, TF over GST control)","1.22 fold enrichment (6-mer frequency, TF over GST control)","1.26 fold enrichment (6-mer frequency, TF over GST control)","1.28 fold enrichment (6-mer frequency, TF over GST control)","1.29 fold enrichment (6-mer frequency, TF over GST control)","1.34 fold enrichment (6-mer frequency, TF over GST control)","1.25 fold enrichment (6-mer frequency, TF over GST control)"
ATGGTC,"1.66 fold enrichment (6-mer frequency, TF over GST control)","1.45 fold enrichment (6-mer frequency, TF over GST control)","1.65 fold enrichment (6-mer frequency, TF over GST control)","1.69 fold enrichment (6-mer frequency, TF over GST control)","1.55 fold enrichment (6-mer frequency, TF over GST control)","1.47 fold enrichment (6-mer frequency, TF over GST control)","1.64 fold enrichment (6-mer frequency, TF over GST control)","1.66 fold enrichment (6-mer frequency, TF over GST control)","1.52 fold enrichment (6-mer frequency, TF over GST control)"
ATCATG,"1.21 fold enrichment (6-mer frequency, TF over GST control)","1.15 fold enrichment (6-mer frequency, TF over GST control)","1.22 fold enrichment (6-mer frequency, TF over GST control)","1.1 fold enrichment (6-mer frequency, TF over GST control)","1.17 fold enrichment (6-mer frequency, TF over GST control)","1.19 fold enrichment (6-mer frequency, TF over GST control)","1.06 fold enrichment (6-mer frequency, TF over GST control)","1.14 fold enrichment (6-mer frequency, TF over GST control)","1.15 fold enrichment (6-mer frequency, TF over GST control)"

# From PMC7862700, “An all-to-all approach to the identification of sequence-specific readers for epigenetic DNA modifications on cytosine”
